Where “and” joins values, the source holds several entries; their conditions need not be identical. Identical values can stand only once. The campaign covered roughly 290,000 compounds. About 1,800 (0.62%) were called active. This excerpt belongs to a sample that is enriched for actives. Values without a mark were called inactive. Cut-off read from the data, not from the text of the source: active = inhibition above about 50%; inactive = the rest.
assay: NOD2 signaling inhibitors, cell-based, luminescence, uHTS, HEK293 (AID 1566); details: HEK293 NOD2/NF-kB luciferase reporter, at 4 µM, hits give high values

SMILES	inhibition
O=C(O)c1ccc(N/N=C/c2ccc3c(c2)OCO3)cc1	66.8% (active)
CCOCCCn1cnc2c(c1=O)c1nc3ccccc3nc1n2-c1ccc(C)cc1	24.1%
COc1ccc(S(=O)(=O)Nc2cc(OC)c(NC(=O)c3ccco3)cc2OC)cc1	19.5%
Oc1ccc(N=Nc2ccc3c(c2)OCO3)c2ccccc12	81.2% (active)
CS(=O)(=O)N(CC(=O)NCCSCc1ccccc1Cl)c1ccc(F)cc1	3%
CC(C(=O)Nc1cc([N+](=O)[O-])ccc1Cl)N1CCN(c2ccc(O)cc2)CC1 (configuration not stated)	1.4%
CCOC(=O)C1=C(c2ccccc2)O/C(=C(\C(=O)OC)C(F)(F)F)S1	-23%
CCCOc1ccc(C(O)(CCC)CCN2CCCCC2)cc1 (configuration not stated)	3.4%
Cc1ccc2nc(NC(=O)CSCC(=O)OCC(=O)c3ccccc3)sc2c1	51.5% (active)
Cc1nc(N2CCN(c3ccccn3)CC2)c2c(C)c(C(=O)Nc3c(F)cc(F)cc3Br)sc2n1	33.9%
CCOC(=O)c1ccc(NC(=S)N2CCCC(C(=O)OCC)C2)cc1 (configuration not stated)	-6%
Cc1cc(C)c2c(N)c(C(=O)Nc3ncc(C)s3)sc2n1	62% (active)
COc1ccccc1OCCCOc1ccc(/C=C2\SC(=O)NC2=O)cc1OC	32%
CCCCC1=CC2=CC(=O)C(C)(OC(=O)CC)C(=O)C2=CN1C1CCCC1 (configuration not stated)	33.3%
Cc1cc2ncn(C3CC(=O)N(C)C3=O)c2cc1C (configuration not stated)	10.1%
Cc1ccc(C)c(S(=O)(=O)N2CCCOC2CNC(=O)C(=O)NCc2ccncc2)c1 (configuration not stated)	11.8%
CC1CCCN(c2ncnc3c2cnn3-c2ccccc2)C1 (configuration not stated)	-14.2%
CN(C)C(=O)C(OC(=O)c1ccc2ccccc2n1)c1ccccc1 (configuration not stated)	-9.4%
Cn1[nH]c(=O)c(Cl)c(Cl)c1=O	10.7%
O=C(Oc1cccc2cccnc12)c1cccc([N+](=O)[O-])c1	11.2%
O=C1CC(N2CCN(C/C=C/c3ccccc3)CC2)C(=O)N1Cc1cccs1 (configuration not stated)	7.5%

SMILES	inhibition
CC(C)(C)C(=O)Nc1ccc(-c2cnco2)cc1	2.7%
Cc1ccccc1NC(=O)N1CCCC(c2nc(-c3ccc(C(C)C)cc3)no2)C1 (configuration not stated)	72.9% (active)
CCN(CC)c1ccc2cc(NC(=O)CCC(=O)O)c(=O)oc2c1	57.1% (active)
O=S(=O)(c1ccccc1)N1CCC(O)(CSc2ccccc2)CC1	28.2%
O=S(=O)(c1ccc(F)cc1)N1CCN(Cc2ccccn2)CC1	8.3%
COc1ccccc1CNC(=O)N1CCN(c2ccccc2)CC1	8.6%
COc1ccc(OC)c(NC(=O)CCCC(=O)NC2CCCCC2)c1	10.6%
N#CC1=C(SCC(=O)Nc2ccc(C(=O)O)cc2)NC(=O)CC1c1ccco1 (configuration not stated)	-4.5%
COc1ccc(C(C)(C)C)cc1S(=O)(=O)n1ccnc1C	9%
COc1ccc(-c2noc(CCCC(=O)O)n2)cc1	57.7% (active)
CC(=O)c1c(C)[nH]c(C(=O)OCC(=O)Nc2cc(Cl)ccc2[N+](=O)[O-])c1C	5.7%
CCN(CC)c1nc(Nc2ccc([N+](=O)[O-])cc2)nc(N(CC)CC)n1	15.7%
COCc1cc(C)nc(SCC(=O)Nc2ccc(N3CCOCC3)cc2)c1C#N	5%
Cc1cc(NC(=O)CSc2ncnc3ccccc23)no1	20%
COc1ccc2cc(/C=C3\SC(=S)NC3=O)c(N3CCOCC3)nc2c1	42.8%
COc1ccc(CCNC(=O)c2ccc3ccccc3n2)cc1OC	6.9%
COc1ccc(C)cc1NC(=O)CC(O)(C(F)(F)F)C(F)(F)F	1.2%
O=C(c1ccncc1)c1ccc(NS(=O)(=O)c2ccc(Br)s2)cc1	23.1%
O=C(c1ccc2c(=O)n(-c3ccccc3)c(=O)[nH]c2c1)N1CCN(c2ccc(F)cc2)CC1	14.2%
Cc1cccc(NC(=O)NCc2ccc3c(c2)cc(C)n3C)c1	10.6%
CC(C)(C)c1ccc(C(=O)Nc2ccc(CC(=O)O)cc2)o1	71.6% (active)

SMILES	inhibition
COc1cccc(OCC(=O)Nc2ccncc2)c1	19.9%
COc1ccc(NC(=O)c2cc3ccccc3cc2OC)cc1	-18.7%
CCOC(=O)c1sc2cccc(Cl)c2c1N	10.6%
CC(=O)CCSc1ncnc2sc(-c3ccccc3)cc12	-124%
CCOc1ccccc1-c1cc(C(=O)N/N=C/c2ccc(O)c(OC)c2)c2ccccc2n1	-16.4%
CCCCN=C1NN=C(c2ccc3c(c2)OCCO3)CS1	-57.3%
CSc1ncc(Cl)c(C(=O)Nc2c(C)cccc2C)n1	-5.2%
COc1ccc(Cl)cc1NC(=S)Nc1ccccc1C	0.6%
CC(=O)c1sc(NC(=O)C(C)C)nc1C	8.3%
Cc1nnc(NC(=O)c2c(-c3ccccc3)noc2C)s1	4.4%
COc1cc(CC(=O)Nc2ccc3c(c2)CCC3)cc(OC)c1OC	24.2%
COc1ccccc1-n1c(-c2ccccc2)c[n+]2c1CCc1ccccc1-2	49% and 41.3%
CCn1c(=O)c(=O)[nH]c2cc(C(=O)NC(C)c3ccc(S(N)(=O)=O)cc3)ccc21 (configuration not stated)	-19.7%
CCCC(C(=O)NC1CCCC1)N(CC1CCCO1)C(=O)c1snc(C(N)=O)c1N (configuration not stated)	-7.3%
Nc1ccc2c(c1)OC1(CCCC1)O2	69.9% (active)
Nc1nc(-c2cccs2)c(CC(=O)O)s1	4.5%
COc1ccc(-c2cc(=O)oc3c(C)c(OCC(=O)NCC4CCC(C(=O)O)CC4)ccc23)cc1 (configuration not stated)	23.3%
CCOC(=O)Cc1csc(NS(=O)(=O)c2cc(Cl)ccc2Cl)n1	-18.2%
CCN=C1NN=C(c2cc(C)n(Cc3ccco3)c2C)CS1	82.2% (active)
Cc1ccc(NC(=O)CSc2ncnc3ccccc23)cc1S(=O)(=O)N1CCCCCC1	40.3%
